B1: d1r7_design_ppi_241_dldesign_0_cycle0_af2pred (protein)
chain: SELEARGERIKREAEELRRRAEASTDAEEALAYATELVALAAEAAALGDSEAASVAVRAAAAAHAHAQALRA
B2: d1r7_design_ppi_29_dldesign_0_cycle1_af2pred (protein)
chain: SAATAVALAQAAITFGRSALAAAERAPPERGAKILEAAAEILTAAAAQAPALAAETQALAAEARERAAELAAAAAA
B3: d1r7_design_ppi_300_dldesign_0_cycle0_af2pred (protein)
chain: MQVMLDAGEYLAKALKATGLEEAKEMAEEVLKAMKEAASLSPEEAESILGELMRKTIAKTGVVGAQAAALAYAHLAELKAA
B4: d1r6_design_ppi_906_dldesign_0_cycle0_af2pred (protein)
chain: AAAAQAEVTIKMGEAVIKQGEEWIEHPEYAEHAAKLLEAVADIAKATAKAAAAADAELAKKVEETRKKLEEVREKAKAVAEA
B5: d1r7_design_ppi_147_dldesign_0_cycle1_af2pred (protein)
chain: AAAAAKATAKQIAAIAEEAIAKVKAATPEEAKKIAAEANQQIRALAAAAAAAHPEVAAAVAAAATAAIQRVLSTAIEVVSA
B6: d1r7_design_ppi_270_dldesign_0_cycle1_af2pred (protein)
chain: SMEKALEYLEKAKKSLEEGDKAKAAGDKARALGYYQLAAAYAKSAAHLAKDNPELAKEAKELEKEAKAKLAEVRAA
B7: d1r7_design_ppi_322_dldesign_0_cycle0_af2pred (protein)
chain: MTLEDLKRAAKAYLHGLANLAAGLGLEELAKKLREAAANVDDAKALKEGAELAKELAALSTPEAAEFAKLAAEVAKAAAKAVEAA
B8: d1r6_design_ppi_754_dldesign_0_cycle1_af2pred (protein)
chain: GKEEELLKKAKEYFEEAEKYIKELEEVAAKAGPAAKGLVTFTKNYFERLKAKAEKATPEEALKLAKEAYDFAKDALEAAKTTLAALE
B9: d1r6_design_ppi_905_dldesign_0_cycle0_af2pred (protein)
chain: AAVEAAQEEALRALEEARALAREVLAADPERAARVAARIEEAAELVRDGEKINEGLALLVELAAESPAEVKPALMRAAALAGRAYVLR
B10: d1r7_design_ppi_393_dldesign_0_cycle1_af2pred (protein)
chain: EKLHPQAVAALKAQARNAAKLDPETMKKMAENVAKLVTLLSPAKAKEAEKVKELLLKAAEAKKKGAGEETLKALVEEAAKVIAE
B11: d1r6_design_ppi_106_dldesign_0_cycle0_af2pred (protein)
chain: AAISRAMYHHALGLADAANREAHLAAAAALRAALSPEDAARAEAQIAKIEAAAAANQAAAAAARAARAAAA
B12: d1r6_design_ppi_647_dldesign_0_cycle0_af2pred (protein)
chain: SKAELLAYKALAAAAKNALEQVKTGEEAEKAVESLKKMAEALGDEETAKLAEEALKAIKKSKEEGEKKLEEAKKYAEKKAKEAA
B13: d1r7_design_ppi_74_dldesign_0_cycle1_af2pred (protein)
chain: AKEKAEELYKKFSEEINKSLALLGKAGLAAVEDPAKGAELFKKAKAELEEAKKYAKKLEELDPELGKKAKAELKKVQDLYDGTYKANV
B14: d1r6_design_ppi_81_dldesign_0_cycle1_af2pred (protein)
chain: AATQQILITAAVMLEERLDELGRAAEVAAMALLYGAAFGSLEKAREKLEELAATLSAEEAARARATFDEAVAAAQAAA
B15: d1r6_design_ppi_627_dldesign_0_cycle1_af2pred (protein)
chain: DEVQREIRERVERGRETAKRAAQHPATAPIAAAIRATAERAEAASSDPERALNYAQMTDVAIANGELALAQVAA
B16: d1r6_design_ppi_250_dldesign_0_cycle0_af2pred (protein)
chain: SAALAAARGAILQAALSLGVERAREAFARVEASDPAEAAALAEALAAEAAARDPAIGARAAAGAAALRAA
B17: d1r7_design_ppi_351_dldesign_0_cycle0_af2pred (protein)
chain: EELEEKKKKAIELLKKAKEKAEKIGDTAVAAAAENAIKAIEAGNLEAAISNARLAKAIAAEDPALKEAAELAKKALEELEEAKKLAEA
B18: d1r6_design_ppi_265_dldesign_0_cycle1_af2pred (protein)
chain: AAAQARALGAVAKQAVLDGKFDEAKQLIEGLVNLAQADPAAAPQAAKEMKEIAKAAEEKAKADPANAAKYKALAKVAAAAAKEAEKAA
B19: d1r6_design_ppi_17_dldesign_0_cycle0_af2pred (protein)
chain: MDFAASAQAAQRDAERLAERGIASGDAADLRRATEAVEQLLEIVQGLAAQGAAEAGEQLQAAVERTRAALERTRAAAAAAEAAAA
B20: d1r7_design_ppi_396_dldesign_0_cycle0_af2pred (protein)
chain: SSPVEQAMKVIEKYMKELAKVVGQEKADAAKNLLFGALAKGVHAGVEAAKAELQAAAKEIQKEIKDPEAQKIIQEATKEAIKELE
B21: d1r7_design_ppi_3_dldesign_0_cycle1_af2pred (protein)
chain: AAEAAALYEATRAAAEALARVDPALAAEAARLRGQALRYYSLTFVDPAAGRAGVAAVLAEAKRLLAAARARA
B22: d1r7_design_ppi_24_dldesign_0_cycle0_af2pred (protein)
chain: SELGAILDRASEVSKRAVEVEKKAKEKGLEEALELAREALKEVQAALSLIAKGGDLADAQAKLEEGEKLLEEAEKKLKEE
B23: d1r6_design_ppi_166_dldesign_0_cycle0_af2pred (protein)
chain: SAVAADGAAALAVAADLMAAGKEYAAAGDLANAARAYQSARALAATMAAAAAAAGDAATAAALAAAAAAAAAAEAEVKA
B24: d1r7_design_ppi_446_dldesign_0_cycle1_af2pred (protein)
chain: GEAARNAEEIFADSRERARALAAEYRASGDPADLAIAAELEEALARAEEEGPAGGVRLIILTDGILQARAAAAA
B25: d1r7_design_ppi_71_dldesign_0_cycle1_af2pred (protein)
chain: DYAAQQLALTTRAQEVAERAKKAGKELGNPEEAKKIQQLASLAQALAINPATFPQAEKKLEEAEKRAKKLEKKAKE
B26: d1r6_design_ppi_106_dldesign_0_cycle1_af2pred (protein)
chain: DLISKAVYYYALGIADPANAAEYKAKAQAEIDKLSPEEAAKAKAELEKVTKSQEELAAKSAERAAARAAAA
B27: d1r7_design_ppi_290_dldesign_0_cycle0_af2pred (protein)
chain: SAEAAEAEAAAARELAREMYALTPEEAAERMTALFLESPGRALRAATELVRAEGPAALPLAQAWLRAGVAAAQAA
B28: d1r6_design_ppi_780_dldesign_0_cycle1_af2pred (protein)
chain: NAAATRAFSLAVARQAEETAKQVAGVDPELAKKLKELAKEVRKLAADPATHLQAVEATIEALKAIGEANKKLA
B29: d1r6_design_ppi_2_dldesign_0_cycle1_af2pred (protein)
chain: EQYFTDRDIAAAEAAAAKYAALAADPEARAYAARFREAAALIRDPATRAEGIDLLAATEAAAAAHAKALAA
B30: d1r7_design_ppi_252_dldesign_0_cycle1_af2pred (protein)
chain: VKEEAVALAKEAAALAREAAELLAPDPLLAAQAQRLAERAEELAERAKAASEEEAKELLEEARVLLAQAELLLTIARQR
B31: d1r6_design_ppi_480_dldesign_0_cycle1_af2pred (protein)
chain: AAETQQAADIIIANAEHAKRLAKENPEAGEKLVEVLEESAKWVEAKDPEAGAKAKKAVEEAKKVAEAVKAAREAAKALA
B32: d1r6_design_ppi_725_dldesign_0_cycle0_af2pred (protein)
chain: AELAATHMAGVEALNRARAAAVALVALDPARGAAWLAEADELGRRLNEAAADASRAEELKRITEELEKLAERIAAERDAAAA
B33: d1r7_design_ppi_304_dldesign_0_cycle0_af2pred (protein)
chain: AAEAAAAAAATARASAAMAAFARRRLEEGAAAGPEALARAVAELEALAAHADPAIGAALRAALAATLAALAAAA
B34: d1r6_design_ppi_671_dldesign_0_cycle1_af2pred (protein)
chain: AVEEALKKAEEAAKELEKVAKELGDKEAKEKAKQVKSLIEFAKVAAEAGDEKTALHAAKQAKELAEKALKEAKAKLEAKKAEEEKLKK
B35: d1r6_design_ppi_612_dldesign_0_cycle1_af2pred (protein)
chain: GAALEEQAKKIAEEAIEKIKKGAETGSLSPEEILALASKTVAQLSAIAIASKGGVAAGAGAVEVQKVAAEAL
B36: d1r7_design_ppi_77_dldesign_0_cycle1_af2pred (protein)
chain: SAVEDAANAIWEAAKAMAKAVPEAAATVDKLAREAVRALMLGDYEKAAKIVKEMAKAVAKADPKAAKKAEELAKKTVAKIKAA
B37: d1r7_design_ppi_302_dldesign_0_cycle1_af2pred (protein)
chain: SPVAAQAEALRDAAVAVAKTGNPEAAAAAAHAAVAQMNRLALAHPEENATASSEAVATLEEVDRLRAAQRAAAG
B38: d1r7_design_ppi_420_dldesign_0_cycle1_af2pred (protein)
chain: MTKAEVVAEAIAVAKEAAKIAKANKESPEVQELQKKALDLAFKALASNDAAEAQKYAEKAKEVKKELEKKAKEL

target: CD276, Q5ZPR3
Sequence (Q5ZPR3 whole entry): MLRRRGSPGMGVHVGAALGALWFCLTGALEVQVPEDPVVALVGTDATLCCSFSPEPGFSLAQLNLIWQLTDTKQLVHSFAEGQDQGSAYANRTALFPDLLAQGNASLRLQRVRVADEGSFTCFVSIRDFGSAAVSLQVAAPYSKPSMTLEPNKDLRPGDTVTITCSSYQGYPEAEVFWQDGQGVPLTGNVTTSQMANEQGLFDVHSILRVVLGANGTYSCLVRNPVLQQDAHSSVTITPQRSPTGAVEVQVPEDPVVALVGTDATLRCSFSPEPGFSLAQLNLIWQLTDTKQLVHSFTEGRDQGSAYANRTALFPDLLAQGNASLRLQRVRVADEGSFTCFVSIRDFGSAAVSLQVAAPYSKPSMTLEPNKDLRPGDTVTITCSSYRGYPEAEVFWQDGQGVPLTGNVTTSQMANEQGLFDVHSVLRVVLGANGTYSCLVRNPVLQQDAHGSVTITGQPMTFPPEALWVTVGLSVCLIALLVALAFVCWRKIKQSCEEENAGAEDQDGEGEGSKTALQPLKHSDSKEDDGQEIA

Binding in a display sort, inactive:
B1 not found, B2 not found, B3 not found, B4 not found, B5 not found, B6 not found, B7 not found, B8 not found, B9 not found, B10 not found, B11 not found, B12 not found, B13 not found, B14 not found, B15 not found, B16 not found, B17 not found, B18 not found, B19 not found, B20 not found, B21 not found, B22 not found, B23 not found, B24 not found, B25 not found, B26 not found, B27 not found, B28 not found, B29 not found, B30 not found, B31 not found, B32 not found, B33 not found, B34 not found, B35 not found, B36 not found, B37 not found, B38 not found
